ELG1 repair inh: blocks ELG1-dependent DNA repair in HEK293T cells | AID 504467 | HEK293T ELG1-luciferase reporter, luminescence, 16 h; DNA damage induced by 5-fluorouridine | Potency, µM (highest dose often 46.1 µM), without a hit: top-dose activity change, negative = inhibition, hits mostly inhibitors | hit rate 2.3% among 330,000; further: on the % scale 0 is the no-effect control and ±100 the full control effect; nearly all actives have a fitted effect of over 55% in size
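Overnight (16 hr) co-exposure of 2,000 cells/well to 5-fluorouridine and compound at 37 °C preceded detection. Luciferase was quantified via ONE-Glo luminescence; loss of signal denotes inhibition.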
MCF10A rereplic: induces DNA re-replication in MCF 10a normal breast cells | MCF 10A DNA re-replication, Hoechst nuclear intensity, 48 h | Potency, µM (top dose mostly 46.1 µM), for inactives: top-dose activity, positive = re-replication, actives largely listed as activators | hit rate 2.9% among 350,000; further: % of control where 0% means no effect; nearly all actives have a fitted effect of over 50% in size
KB-3-1 cytotox: KB-3-1 parental cell cytotoxicity. hit rate 1.4% among 400,000. KB-3-1 viability, CellTiter-Glo ATP luminescence, 72 h. AID 1347075. Potency, µM (top dose mostly 46.1 µM), actives largely listed as cytotoxic; further: on the % scale 0 is the no-effect control and ±100 the full control effect; nearly all actives have a fitted effect of over 60% in size
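Screening of KB-3-1 cells (DMEM, 10% FBS, phenol-red free) ran from lowest to highest compound concentration; after 72 h at 37 °C viability was read luminescently and curves fitted.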
SW480 rerep: induces DNA re-replication in SW480 colon adenocarcinoma cells; SW480 DNA re-replication, Hoechst DNA content imaging, 48 h; Potency, µM (doses to about 46.1 µM), for inactives: top-dose re-replication activation, actives largely listed as activators; hit rate 1.8% among 340,000; AID 624297; further: % of control where 0% means no effect; nearly all actives have a fitted effect of over 55% in size
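Cells (250 per well) received 23 nL compound or DMSO by pin tool and were kept 48 hr at 37 C, 5% CO2. Nuclei were then stained with Hoechst for 40 min and scanned for DNA content.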
KB-V1 cytotox: kills drug-selected multidrug resistant KB-V1 cells | KB-V1 MDR cells viability, CellTiter-Glo, 72 h | Potency, µM (top dose mostly 46.1 µM), hits mostly cytotoxic | hit rate 3.4% among 400,000 | AID 1347076; further: on the % scale 0 is the no-effect control and ±100 the full control effect; nearly all actives have a fitted effect of over 60% in size
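Cells of the MDR subline KB-V1 are plated, dosed with compound at multiple concentrations, and incubated 72 h at 37 degrees C; CellTiter-Glo is then added and luminescence read after 10 min.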
Numbers without * were called inactive; i = inactive; ? = inconclusive; . = not tested or not shown. In the library only some 8.2% were active in any assay of this set; here they are far more common. The call rests on the fitted dose curve; in most records, active means well fitted curve in the direction sought with a large enough effect; inconclusive means small, poorly fitted or top-dose-only effect, or another doubt; inactive means no such curve, though single readings can be large; an effect the other way counts as inactive or inconclusive. Potency means the concentration at half of the fitted maximal effect.

SMILES	ELG1 repair inh	MCF10A rereplic	KB-3-1 cytotox	SW480 rerep	KB-V1 cytotox
Cc1ccc(S(=O)(=O)Cn2nnnc2C(C(C)C)N2CCN(c3nc4ccccc4s3)CC2)cc1 (centres undefined)	18.4µM*	0.7%	i	10.2%	i
CC(NC(=O)Nc1ccccc1C(F)(F)F)c1c(-n2cccc2)sc2c1CCCC2 (centres undefined)	.	.	i	.	i
Nc1c(C(=O)N2CCCCC2)sc2nc3c(cc12)CCCC3	?	?	i	4.6%	i
O=C(Nc1cccc(-c2nc3ccccc3s2)c1)c1cc(=O)c2ccccc2o1	9.2µM*	?	i	0.0%	?
Cc1onc(-c2ccccc2)c1C(=O)N/N=C/c1ccc([N+](=O)[O-])s1	?	?	i	?	?
C=CCC[C@@H](Cc1ccc(F)cc1)C(=O)OC[C@@H]1CCCN1C(=O)[C@@H](CC=C)CC(=O)N[C@@H](CO)Cc1ccccc1	-10.6%	17.7%	16.4µM*	9.6%	i
O=C(O)CCCc1ccc2c(c1)CCc1ccccc1-2	?	-4.9%	2.91µM*	-4.1%	2.06µM*
Cc1nc(-c2ccccc2)sc1C1(C)CC(c2cccc(F)c2)=NO1 (centres undefined)	.	2.5%	i	-20.2%	i
CCCSc1nnc2n(-c3cccc(C)c3)c(=O)c3c4c(sc3n12)CCCC4	.	.	?	.	23.1µM*
O=C(/C=C/c1ccc(Cl)cc1)NC(=S)Nc1ccc(CN2CCOCC2)cc1	21.5%	20.6µM*	i	22.2%	i
O=C(Nc1nc(-c2ccccc2)cs1)c1ccc(=O)[nH]c1	5.9%	16.1%	?	-8.2%	18.4µM*
CC(C)(C)S(=O)N1Cc2cc(CO)cc(CCO)c2[C@H]1CCO (some centres undefined)	.	-2.2%	i	-19.8%	i
COCCn1c(C)cc(C(=O)CSc2ccc(NC(C)=O)cc2)c1C	?	2.1%	i	-18.0%	i
CCOC(=O)N/N=C/c1c(C)c(C(=O)c2ccc(F)cc2)n2ccccc12	?	-2.1%	i	-3.8%	i
CC(=O)c1ccc(S(=O)(=O)N2CCN(C(=O)CSC(=S)N3CCCC3)CC2)cc1	?	-0.3%	i	0.5%	i
Cc1cc2cc3c(=O)[nH]c(=O)nc-3n(CC(O)C(O)C(O)CO)c2cc1C (centres undefined)	.	?	i	20.6µM*	i
CCCCCCCCN1C(=O)[C@H](CC(=O)N2CCN(C(=O)c3ccco3)CC2)C[C@@]2(C(=O)OCC)CCCC=C12	.	.	i	.	?
O=C(c1csc2c1CCCC2)N1CCN(c2ncccn2)CC1	-12.2%	-1.6%	i	1.7%	16.4µM*
CCOc1cccc(C(=O)N(Cc2ccc(CC)cc2)C2CCS(=O)(=O)C2)c1 (centres undefined)	.	.	i	.	i
COc1cccc(C2=CC(c3ccc(OC)c(OC)c3OC)n3nnnc3N2)c1 (centres undefined)	?	2.1%	i	-3.5%	i
Cc1c(-c2ccccc2)oc2c(C(=O)N3CCN(c4ccccc4F)CC3)cccc2c1=O	?	0.4%	?	-4.0%	4.61µM*
CCc1ccc(C2=CC(c3cccc(Br)c3)n3nnnc3N2)cc1 (centres undefined)	.	.	i	.	i
O=C1/C(=C\c2ccc(Cl)cc2)CCC1CNc1ccc(Cl)cc1 (centres undefined)	.	5.8µM*	i	?	i
N=c1c(C(=O)NCC2CCCO2)cc2c(=O)n3ccccc3nc2n1C1CCCC1 (centres undefined)	?	5.17µM*	i	?	i
C=CCn1c(=N)c(C(=O)NCCCOC)cc2c(=O)n3cc(C)ccc3nc21	-25.0%	8.2µM*	i	?	?
O=C1C(c2ccc(F)cc2)N(CCc2ccccc2)C(=O)CN1C1CCCCC1 (centres undefined)	.	.	i	.	i

Source: PubChem BioAssay (National Center for Advancing Translational Sciences (NCATS))
